The whole screen tested about 330,000 compounds, of which about 610 (0.18%) were called active. A call without a number means that no potency is given here. Another 2% or so got no clear call; they are omitted. The call rests on the fitted dose curve. Many of the other results were omitted from the sample, so actives are more common in it than they were.
Potency means the concentration at half of the fitted maximal effect.

The assay can be described thus: qHTS of Yeast-based Assay for SARS-CoV PLP. Further: nearly all actives have a fitted effect of over 55% in size. To be noted: S. cerevisiae expressing SARS-CoV PLpro; Potency: growth rescue; series mostly up to 32.9 µM. For orientation: Quantitative high-throughput screening tests each substance at several concentrations.
For `CCCN(CC1CC1)C(=S)NC(=O)c1ccccc1Br`, the Potency entry is “inactive”. The same measure for `Cc1ccc(N=C2NC(=O)/C(=C/C=C/c3ccco3)S2)cc1C`: “inactive”; for `Cc1cc(C)c[n+](-c2nc3ccccc3nc2[N-]S(=O)(=O)c2cccs2)c1`: 11.2 µM (active).

As to `N#Cc1ccc(-c2nc3cc(C#N)c(C#N)cc3nc2-c2ccccc2)cc1C#N`, the Potency result is “inactive”. Turning to `O=C(NCCCCCCCCCNC(=O)C(F)(F)F)C(F)(F)F`, the Potency result was “inactive”. As for `CCCCNc1nc2ccccc2nc1NS(=O)(=O)c1cccs1`, the Potency result is “inactive”.

For the compound `Cc1ccc(N2C(=O)S/C(=C/c3cn(C)c4ccccc34)C2=O)cc1`, the Potency result was “inactive”. As to `COC(=O)[C@]1(C)CCC[C@@]2(C)C3CC[C@]4(OC(C)=O)C[C@@]3(CCC21)CC4=NO` (some centres not stated), the Potency result was “inactive”. With `CCCCn1c(N)c(N(CC(C)C)C(=O)c2cnc(C)cn2)c(=O)[nH]c1=O`, the Potency entry is “inactive”. The same measure for `Cc1sc(NC(=O)C2=COCCO2)c(C#N)c1C`: “inactive”; for `Nc1ccccc1SC(C[N+](=O)[O-])c1ccccc1` (configuration not stated): “inactive”; for `CSc1nsc(SCC(=O)Nc2cc(C(=O)O)ccc2C)n1`: “inactive”.

On to `O=C(CSc1ncnc2c1cnn2CCc1ccccc1)Nc1ccc(F)cc1`, for which the Potency entry was “inactive”. Regarding `CC(C)c1c(C(=O)N/N=C/c2ccc(-c3ccccc3)cc2)nnn1-c1nonc1N`, the Potency entry is “inactive”. Take `CCCN(CC1COc2ccccc2O1)C(=S)Nc1ccc(C)cc1` (configuration not stated): the Potency entry is “inactive”. The entry for `COc1ccc(-c2cc(=O)oc3cc(OC(C)C(=O)NCC4CCC(C(=O)O)CC4)ccc23)cc1` (configuration not stated) is “inactive”.

Consider `COc1ccc(Cl)cc1NC(=O)CCS(=O)(=O)c1cc2c(cc1C)NC(=O)CO2`, for which the Potency entry is “inactive”. As to `COc1cc(N2CCCC2)c(OC)cc1/C=C(/C#N)c1cccc(Br)c1`, the Potency entry was “inactive”. As for `CCCCN(CC(=O)Nc1cccc(S(=O)(=O)N2CCCC2)c1)Cc1nc2ccccc2c(=O)[nH]1`, the Potency entry was “inactive”. For the compound `COc1ccc(N(CCC(=O)NCCc2ccccc2)S(=O)(=O)c2ccc(C)cc2C)cc1`, the Potency result is “inactive”. On to `CCCCNS(=O)(=O)CCNCc1ccccc1OC`, for which the Potency entry was “inactive”. `CCOC(=O)C1CCN(S(=O)(=O)c2c(C)noc2C)CC1`: the Potency entry was “inactive”. The entry for `COc1ccc(C(C(=O)NC(C)(C)C)N(Cc2ccc(F)cc2)C(=O)CCC(=O)Nc2cc(C)on2)cc1` (configuration not stated) is “inactive”; for `Cc1cccc(N2O[C@H]3C=CC2CCCC3)n1` it is “inactive”; for `Cn1c(=O)n(C)c2cc(CNc3ccc(N4CCOCC4)c(C(=O)O)c3)ccc21` it is “inactive”.

Turning to `CC(=O)Nc1cccc2c1[n+]([O-])c(C)c(C)[n+]2[O-]`, the Potency entry is “inactive”. Turning to `CC1CN(C(=S)SCC(=O)c2ccccc2)CC(C)O1` (configuration not stated), the Potency was 10 µM (active).

On to `CCCCc1ccc(NC(=O)CN2C(=O)NC(Cc3ccccc3)C2=O)cc1` (configuration not stated), for which the Potency result is “inactive”. As to `Cn1c(=O)c2c(SCC(=O)N3CCOCC3)nc(C3CC3)nc2n(C)c1=O`, the Potency entry is “inactive”. On to `Cc1cc(C(=O)N/N=C/c2cc([N+](=O)[O-])cc(C)c2O)n[nH]1`, for which the Potency is 4.47 µM (active). The same measure for `Cc1ccccc1Cn1nc(C)c(NC(=O)C(F)(F)F)c1C`: “inactive”. Take `COc1ccc(NC(=O)CN(C)C(=O)c2ccc(NC3CC3)c([N+](=O)[O-])c2)cc1`: the Potency entry was “inactive”. Turning to `CC1(C)C2CCC1(CS(=O)(=O)NCCc1c[nH]c3ccccc13)C(=O)C2` (configuration not stated), the Potency entry was “inactive”. `CCOC(=O)N1CCN(C(=O)COC(=O)c2cccc(S(C)(=O)=O)c2)CC1`: the Potency entry was “inactive”. For `O=S(=O)([N-]c1nc2ccccc2nc1-[n+]1ccc(Cc2ccccc2)cc1)c1ccc(Br)s1`, the Potency entry is “inactive”. For the compound `CC(C)CC(=O)c1c[nH]c(C(=O)NCc2ccccc2)c1`, the Potency entry is “inactive”.

As for `COc1ccc(NC(=O)Nc2ccc3c(c2)C(=O)N([C@H](C)CO)C[C@H](C)[C@@H](CN(C)C(=O)Nc2ccc4c(c2)OCO4)O3)cc1`, the Potency entry is “inactive”. With `COc1ccc(CC(=O)N/N=C/c2cc([N+](=O)[O-])cc(Br)c2O)cc1`, the Potency entry is “inactive”. In the case of `CC1(C)CN=C(N2CCN(c3ncnc4sc5c(c34)CCCC5)CC2)S1`, the Potency result is “inactive”.

Consider `Cc1ccc(C(=O)COC(=O)CCN2C(=O)C3C4CC(C(Br)C4Br)C3C2=O)cc1` (configuration not stated), for which the Potency is 12.6 µM (active). As to `Cc1cccc(C)c1NC1=NC(=S)N(c2ccc(N(C)C)cc2)C1(C)C`, the Potency entry is “inactive”. In the case of `CC(C)c1c(C(=O)N/N=C/c2ccccc2C(=O)O)nnn1-c1nonc1N`, the Potency was 5.01 µM (active). With `S=c1[nH]c(-c2cccs2)cn1-c1ccccc1`, the Potency is 11.2 µM (active). The entry for `c1ccc2cc3c(NCCN4CCOCC4)ccnc3cc2c1` is “inactive”; for `COC(=O)c1ccc(C(NC(=O)OCc2ccccc2)/C(C)=C/[C@@H](C)C(=O)NCc2ccc(OC)c(OC)c2)cc1` (some centres not stated) it is “inactive”. Consider `CCOC(=O)c1sc(/N=C/C2=C(O)CC(C)(C)CC2=O)c(C(=O)OCC)c1C`, for which the Potency entry was “inactive”. Turning to `COc1ccc(N(C(=O)CNC(=O)c2ccco2)C(C(=O)NCC2CCCO2)c2ccccc2)cc1Cl` (configuration not stated), the Potency entry is “inactive”.

For `COc1ccc(CNC(=O)C(=O)NCC2OCCN2C(=O)c2ccc(OC)cc2)cc1` (configuration not stated), the Potency entry is “inactive”. As for `O=C(OCc1cn(-c2ccc(Cl)c(Cl)c2)nn1)c1ccccc1Cl`, the Potency entry is “inactive”. For the compound `CC(C)CNC(=O)C1CCCN(S(=O)(=O)c2ccc(-n3cnnn3)cc2)C1` (configuration not stated), the Potency result is “inactive”.

Consider `CCN(CC)c1ccc(/C=N/Nc2nc(C)cc(C)n2)c(O)c1`, for which the Potency is 5.01 µM (active). As to `Cc1cc(OC(=O)c2ccccc2Cl)ccc1N1C(=O)CCC1=O`, the Potency entry is “inactive”.

As for `CCOC(=O)CN1C(=O)N[C@@H](c2ccc(Br)cc2)C(C(C)=O)=C1C`, the Potency result is “inactive”. Regarding `CN(C(=O)CN1C(=O)NC(C)(CCc2ccccc2)C1=O)c1ccccc1` (configuration not stated), the Potency entry was “inactive”. Regarding `COc1ccc(Br)cc1/C=N/NC(=O)c1cccc(S(=O)(=O)N2CCOCC2)c1`, the Potency result was “inactive”.

Take `CC1CC(C)CN(C/C=C/c2ccccc2[N+](=O)[O-])C1` (configuration not stated): the Potency result was “inactive”. For `CCCCOC(=O)CNc1nnc(SCC(=O)OCC)[nH]c1=O`, the Potency entry was “inactive”. Take `COc1ccc(CCNC(=O)COC(=O)c2ncc(Cl)c(Cl)c2Cl)cc1OC`: the Potency entry is “inactive”. With `C=CCn1c(C23CC4CC(CC(C4)C2)C3)n[nH]c1=S`, the Potency is 11.2 µM (active). The entry for `CCOC(=O)[C@@H]1[C@H]2COc3cc(OC)ccc3[C@H]2N2C(=O)N(c3ccc(F)cc3)C(=O)[C@]12C` is “inactive”; for `O=C(NC1CCN(C(=S)NCc2ccco2)CC1)c1ccc(F)cc1` it is “inactive”; for `COC(=O)c1cc(OC)c(OC)cc1NC(=O)CSc1ccc(C)cc1` it is “inactive”. As to `Cc1nc2c(C(=O)NCc3cccs3)cnn2c(C)c1Cc1ccc(F)cc1`, the Potency result was “inactive”.

For the compound `COc1ccc(N(CCC#N)S(=O)(=O)c2ccc(Cl)cc2)cc1`, the Potency entry is “inactive”. The entry for `Cc1cc2c(cc1S(=O)(=O)CCC(=O)NCc1ccccc1)OCC(=O)N2` is “inactive”. The same measure for `COC(=O)C[n+]1cccc2ccccc21`: “inactive”. In the case of `CCCCNC(=O)N(O)C1N(/N=C/c2ccccc2O)C(=S)SC1(C)C` (configuration not stated), the Potency result is “inactive”.

Values taken from PubChem BioAssay AID485353 (National Center for Advancing Translational Sciences (NCATS), 2010).
